# Experimental data published in PubChem BioAssay (EPA / NIEHS).
# Activity calls are given as the source filed them. Rule for the calls: active = hit-call score of the fitted dose curve at least 0.9, where 1 is the maximum; inactive = score below 0.9.
# Assay: APR_HepG2_P-H2AX_24hr: Apredica 24-hour HepG2 Assay for H2AX Phosphorylation (AID 2282920)
# Conditions: high-content imaging, actives raise or lower the signal
# Experimental: APR_HepG2_24hr is a cell-based, multiplexed-readout assay that uses HepG2, a human liver cell line, with measurements taken at 24 hours after chemical dosing in a 384-well plate.APR_HepG2_P-H2AX_24hr is one of 10 assay component(s) measured or calculated from the APR_HepG2_24hr assay. It is designed to make measurements of dna content, a form of viability reporter, as detected with fluorescence intensity signals by HCS Fluorescent Imaging technology.Data from the assay component APR_HepG2_P-H2AX_24hr was analyzed into 1 assay endpoint. This assay endpoint, APR_HepG2_P-H2AX_24hr, was analyzed with bidirectional fitting relative to DMSO as the negative control and baseline of activity. Using a type of viability reporter, measures of protein for gain or loss-of-signal activity can be used to understand the signaling at the pathway-level as they relate to the gene . Furthermore, this assay endpoint can be referred to as a primary readout, because this assay has produced multiple assay endpoints where this one serves a signaling function. To generalize the intended target to other relatable targets, this assay endpoint is annotated to the dna binding intended target family, where the subfamily is cellular response to DNA damage stimulus.
# Cells were treated with dimethyl sulfoxide (DMSO) as a solvent control at a final concentration of 0.5% v/v or with compounds in DMSO with a resulting final DMSO concentration of 0.5% v/v. Compound treatment was done at concentrations of 0.39, 0.78, 1.56, 3.12, 6.24, 12.5, 25, 50, 100, and 200 uM in duplicate on each plate. Cells were treated with compounds for 1, 24, or 72 hr. Carbonyl […] m-chloro-phenylhydrazone (CCCP) and taxol were used as positive controls for mitochondrial function and cytoskeletal stability, respectively; DMSO served as the negative control for this experiment. Cells were fixed by the direct addition of 50 uL formaldehyde in Hank's Balanced Salt Solution (HBSS) to a final concentration of 3.7%. After incubation in the fixation medium for 30 min at room temperature (293-298 K), cells were rinsed twice with HBSS and treated with cell permeabilization buffer (16 uL of 0.5% Triton X-100) for 10 min at room temperature (293-298 K) before labeling. For mitochondrial membrane potential and mitochondrial measurements, pre-fixed cells were incubated with 50 uL of MitoTracker Red CMXRos (Invitrogen) at a concentration of 250 nM for 30 min before fixation. In the remaining cases, post-fixed cells were labeled by incubation with a multiplexed mixture of primary antibodies in HBSS for 60 min at room temperature (293-298 K) to detect immunoreactivity of c-Jun (1:500), phospho-histone H3 (1:100), phospho-histone H2A.x (1:200), p53 (1:400), alpha-tubulin (1:200) and Hoechst 33342 (2 ug/mL). Cells were labeled for multiplexed imaging on two separate plates: a) Hoechst 33342, MitoTracker Red, phospho-histone H3, and alpha-tubulin, and b) Hoechst 33342, phospho-histone H2A.x, and c-Jun. A final rinse with HBSS (50 uL) was performed before analysis. The primary and secondary antibodies for the proteins were phospho-histone H3 (rabbit anti-phospho-histone H3 and FITC-donkey anti-rabbit IgG), phospho-histone H2A.x (mouse anti-phospho-histone H2A.x and FITC-donkey anti-mouse IgG), c-Jun (rabbit anti-phospho-c-Jun and Cy3-donkey anti-rabbit IgG), p53 (sheep anti-p53 and Cy5-donkey anti-sheep IgG), alpha-tubulin (mouse anti-alpha-tubulin and Cy5-donkey anti-mouse IgG). These antibodies are available as the CellCiphr HepG2 assay kit (Millipore).Digital images of each well were captured using a Cellomics ArrayScan VTI (Thermo Scientific Cellomics) (0.8 NA objective, 0.63x optical coupler, and XF-93 filter set) at 20x magnification. The images were acquired using the autofocus feature of the ArrayScan instrument, which entails the following steps. First, the camera focuses on channel 1 (Hoechst 33342), where nuclei are identified. Second, a Z offset of 1 um is used for capturing mitochondria (MitoTracker Red). […]
SMILES,outcome,AC50
CCN(Cc1cccc(S(=O)(=O)O)c1)c1ccc(C(=C2C=CC(=[N+](CC)Cc3cccc(S(=O)(=O)O)c3)C=C2)c2ccccc2S(=O)(=O)[O-])cc1,inactive,
O=C(OCCCCCCOC(=O)c1ccccc1)c1ccccc1,inactive,
COCC(C)OCC(C)OCC(C)O (stereo not given),inactive,
COc1ccc2cc(S(=O)(=O)N[C@H](CC(=O)N[C@H](Cc3ccc(CN4[C@H](C)CCC[C@@H]4C)cc3)C(=O)N(C)C(C)C)c3ccc4c(c3)OCO4)ccc2c1,,21.8 µM (active)
O=C(Nc1ccc(Cl)cc1)Nc1ccc(Cl)c(Cl)c1,,4.63 µM (active)
CN1C(=O)CC[C@H]1c1cccnc1,inactive,
CC/C(=C(/CC)c1ccc(O)cc1)c1ccc(O)cc1,,33.1 µM (active)
CC[C@@H]1C[C@H](N(Cc2cc(C(F)(F)F)cc(C(F)(F)F)c2)C(C)=O)c2cc(C(F)(F)F)ccc2N1C(=O)OC(C)C,inactive,
CCCCCCCC[Si](OCC)(OCC)OCC,inactive,
Cc1cccc2ccccc12,inactive,
COc1cc(C(=O)NC2CCN(C)CC2)ccc1Nc1ncc2c(n1)N(C1CCCC1)CC(F)(F)C(=O)N2C,inactive,
CC(=O)N1CCN(c2ccc(OC[C@H]3CO[C@](Cn4ccnc4)(c4ccc(Cl)cc4Cl)O3)cc2)CC1,inactive,
c1ccc(C[n+]2cccc3ccccc32)cc1,,106 µM (active)
CN(C)c1ccc(C(=C2C=CC(=[N+](C)C)C=C2)c2ccc(N(C)C)cc2)cc1,,4.3 µM (active)
CN1C(=O)N(c2ccccc2Br)Cc2cnc(Nc3ccc4c(c3)OCC(CO)O4)nc21 (stereo not given),,5.05 µM (active)
Cc1c2ccccc2c(C)c2c1ccc1ccccc12,,19.8 µM (active)
C[C@]12CC[C@@H]3c4ccc(O)cc4CC[C@H]3[C@@H]1CC[C@H]2O,,62.4 µM (active)
CCCCCc1ccc(N)cc1,inactive,
NCc1cccc(C2CCN(C(=O)c3ccc(C#Cc4ccccc4F)o3)CC2)c1,,18.6 µM (active)
CCCCCCCCCCCC[N+](C)(C)C,,50.4 µM (active)

SMILES,outcome,AC50
CCN(Cc1cccnc1)C(=O)c1cccc(Cl)c1[C@]1(C)C(=O)N(Cc2ccc(OC)cc2OC)c2ccc(Cl)cc21,inactive,
Cc1ncc(CO)c(CO)c1O,inactive,
c1ccc2ccccc2c1,inactive,
OC12N=C(c3ccccc3)SC1Cc1cc(Cl)ccc12 (stereo not given),inactive,
Cc1occc1C(=O)Nc1ccc(C(=O)N2CCC(F)(F)/C(=C\C(=O)N3CCC(N4CCCCC4)CC3)c3ccccc32)cc1,inactive,
O=C(O)Cc1cc(I)c(Oc2ccc(O)c(I)c2)c(I)c1,inactive,
Cc1ccc(C(C)C)cc1,inactive,
Oc1ccccc1,inactive,
OCCO,inactive,
O=c1ccc2ccccc2o1,inactive,
Clc1ccccc1C(c1ccccc1)(c1ccccc1)n1ccnc1,,79.4 µM (active)
Oc1ccc2ccccc2c1,inactive,
O=C(O)c1ccccc1-n1cc(C(=O)O)c(=O)c2cc(Nc3c(F)cc(F)cc3Cl)c(Cl)cc21,inactive,
CC[C@H](NC(=O)c1cc(F)ccc1NS(=O)(=O)c1cccc2cccnc12)c1ccccc1,inactive,
CN(C[C@@H](CC[N+]12CCC(C3CCCCC3)(CC1)CC2)c1ccc(Cl)c(Cl)c1)C(=O)c1cc(C(F)(F)F)cc(C(F)(F)F)c1,,35.1 µM (active)
Clc1cc(Cl)c2c(c1)N=C1CCCCCN1C2,inactive,
CCCCCCCCOC(=O)c1cc(O)c(O)c(O)c1,,45.6 µM (active)
CC(C)(C)c1csc(-c2cc3cc(OCc4ccccc4CC(=O)O)ccc3o2)n1,inactive,
Cc1ccc2oc(CN(Cc3ccccc3)C(=O)Nc3c(F)cc(F)cc3F)c(-c3ccc(Cl)cc3)c2c1,inactive,
CO[C@H]1/C=C/O[C@@]2(C)Oc3c(C)c(O)c4c(O)c(c(/C=N/N5CCN(C)CC5)c(O)c4c3C2=O)NC(=O)/C(C)=C\C=C\[C@H](C)[C@H](O)[C@@H](C)[C@@H](O)[C@@H](C)[C@H](OC(C)=O)[C@@H]1C,inactive,
